Laboratory results: PubChem BioAssay (EPA / NIEHS)
Values joined by “and” are separate entries in the source; they are usually repeats but may differ in a detail not shown here. Equal entries are not always repeated. Results filed as inconclusive are left out. A structure can be active in one record and inactive in another. Active and inactive are the calls of the source. The calls were made as follows: active = hit-call score of the fitted dose curve at least 0.9, where 1 is the maximum; inconclusive = response in the unintended direction; inactive = score below 0.9.

Target: human Retinoid X Receptor beta (RXRb), RXRB (gene 6257) (UniProt P28702)
Assay: ATG_RXRb_TRANS: Attagene TRANS-FACTORIAL HepG2 Assay for human Retinoid X Receptor beta (RXRb) (AID 2283013)
Description: ATG_TRANS is a cell-based, multiplexed-readout assay that uses HepG2, a human liver cell line, with measurements taken at 24 hours after chemical dosing in a 24-well plate.ATG_RXRb_TRANS is one of 30 assay component(s) measured or calculated from the ATG_TRANS assay. It is designed to make measurements of mRNA induction, a form of inducible reporter, as detected with fluorescence intensity signals by Reverse transcription polymerase chain reaction (RT-PCR) and Capillary electrophoresis technology.Data from the assay component ATG_RXRb_TRANS was analyzed into 1 assay endpoint. This assay endpoint, ATG_RXRb_TRANS, was analyzed in the positive analysis fitting direction relative to DMSO as the negative control and baseline of activity. Using a type of inducible reporter, measures of mRNA for gain-of-signal activity can be used to understand the reporter gene at the transcription factor-level as they relate to the gene RXRB. Furthermore, this assay endpoint can be referred to as a primary readout, because this assay has produced multiple assay endpoints where this one serves a reporter gene function. To generalize the intended target to other relatable targets, this assay endpoint is annotated to the nuclear receptor intended target family, where the subfamily is non-steroidal.
Human liver HepG2 cells are transiently transfected with multiple reporter transcription units (MRTUs) in 6-well plates using FuGene 6 reagent (Roche; 3 ml FuGene/1 mg DNA). The MRTU constructs are regulated by a cis-regulating element (promoter). […] A major difference between the CIS and TRANS system is that in CIS activities of endogenous TFs are measured, whereas the TRANS assay evaluates changes in activities of exogenous, chimeric NR-Gal4 proteins. […] At the end of 24 hour incubation, total RNA was isolated using TriZol reagent (Invitrogen). The isolated RNA is then reverse-transcribed using oligo(dT) primer and Mo-MLV reverse transcriptase (Invitrogen) with DNAse I (Ambion) treatment for 30 min. The one-tenth of the produced cDNA was amplified by PCR using Taq DNA polymerase (Invitrogen) and two reporter sequence-specific primers. The PCR products were fluorescently labeled by primer extension with 6-arboxyfluorescein (6-FAM) 5'-labeled reporter sequence-specific primer (2 min at 95 C, 20 s at 68 C and 10 min at 72 C) and these products were digested with 5U of HpaI (New England Biolabs) for 2h at 37 C. The fragments were purified using Qiaquick PCR columns (Qiagen), analyzed on an ABI 3130xL genetic analyzer (Applied Biosystems) with peak positions identified by using a set of X-rhodamine (ROX)-labeled MapMarker1000 molecular weight standards (BioVentures). The raw capillary electrophoresis data was processed using Attagraph software (Attagene).

Chain of human Retinoid X Receptor beta (RXRb), RXRB (gene 6257) (P28702 whole entry, looked up): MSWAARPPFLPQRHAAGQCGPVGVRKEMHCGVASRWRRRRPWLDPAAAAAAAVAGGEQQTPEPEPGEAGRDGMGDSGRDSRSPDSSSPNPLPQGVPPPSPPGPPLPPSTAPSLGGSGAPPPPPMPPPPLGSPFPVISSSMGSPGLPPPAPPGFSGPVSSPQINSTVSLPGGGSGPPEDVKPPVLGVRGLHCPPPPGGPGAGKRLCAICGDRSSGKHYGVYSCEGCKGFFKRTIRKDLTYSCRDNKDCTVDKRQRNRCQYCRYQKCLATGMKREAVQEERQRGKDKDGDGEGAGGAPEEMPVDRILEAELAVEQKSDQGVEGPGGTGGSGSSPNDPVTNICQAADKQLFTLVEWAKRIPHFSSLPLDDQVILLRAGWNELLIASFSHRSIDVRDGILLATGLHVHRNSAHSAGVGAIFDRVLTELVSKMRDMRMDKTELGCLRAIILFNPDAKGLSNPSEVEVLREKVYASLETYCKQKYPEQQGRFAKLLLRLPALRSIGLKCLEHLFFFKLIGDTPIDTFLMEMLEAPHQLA

Structure (SMILES)	outcome	AC50
C#C[C@]1(O)CC[C@H]2[C@@H]3CCC4=CC(=O)CC[C@@H]4[C@H]3CC[C@@]21CC	inactive	–
C=CCOC(Cn1ccnc1)c1ccc(Cl)cc1Cl (stereo not given)	inactive	–
O=C(O)c1ccccc1	inactive	–
CCCOC(=O)c1ccc(C(=O)OCCC)nc1	inactive	–
CCCCOC(=O)C(C)Oc1ccc(Oc2ccc(C(F)(F)F)cn2)cc1 (stereo not given)	inactive	–
CCOC(=O)[C@H](C)Oc1ccc(Oc2nc3ccc(Cl)cc3o2)cc1	inactive	–
CCCCC(CC)CN1C(=O)C2C3C=CC(C3)C2C1=O (stereo not given)	inactive	–
CCOC(=O)c1ccc(O)cc1	inactive	–
CCCN(CCC)C(=O)SCC	inactive	–
CCOC(=O)C(C)Oc1ccc(Oc2cnc3cc(Cl)ccc3n2)cc1 (stereo not given)	inactive	–
CCC(C)OC(=O)N1CCCCC1CCO (stereo not given)	inactive	–
O=C(c1ccccc1)C1CCCCC1	inactive	121 µM (active) and 57 µM (active) and 100 µM (active)
CCN(CC)C(=O)c1cccc(C)c1	inactive	–
CCSC(=O)N(CC(C)C)CC(C)C	inactive	–
CCCCCOC(=O)COc1cc(N2C(=O)C3=C(CCCC3)C2=O)c(F)cc1Cl	inactive	–
CCCCOC(=O)[C@@H](C)Oc1ccc(Oc2ccc(C(F)(F)F)cn2)cc1	inactive	–
CCN(Cc1c(F)cccc1Cl)c1c([N+](=O)[O-])cc(C(F)(F)F)cc1[N+](=O)[O-]	inactive	–
CCOC(=O)NCCOc1ccc(Oc2ccccc2)cc1	inactive	–

Structure (SMILES)	outcome	AC50
CC1(C)C(C=C(Cl)Cl)C1C(=O)OCc1cccc(Oc2ccccc2)c1 (stereo not given)	inactive	–
C[C@]12C[C@H](O)[C@H]3[C@@H](CCC4=CC(=O)CC[C@@]43C)[C@@H]1CC[C@@H]2C(=O)CO	inactive	–
CSC(=O)c1cccc2nnsc12	inactive	–
COCCO	inactive	–
Oc1ccc(C(c2ccc(O)cc2)C(Cl)(Cl)Cl)cc1	inactive	–
CC(C)(c1ccc(O)cc1)c1ccc(O)cc1	inactive	0.00419 µM (active)
S=C(S)NCCNC(=S)S.[Mn+2].[S-]C([S-])=NCCN=C([S-])[S-].[Zn+2]	inactive	20.4 µM (active)
CCNc1nc(N)nc(Cl)n1	inactive	–
CCCCOCCOCCOCc1cc2c(cc1CCC)OCO2	inactive	–
CCCOC(=O)NCCCN(C)C	inactive	–
N[C@@H](Cc1cc(I)c(Oc2ccc(O)c(I)c2)c(I)c1)C(=O)O	inactive	–
N#CSCSc1nc2ccccc2s1	inactive	13.3 µM (active)
CCCCC(CC)COC(=O)c1ccccc1C(=O)O (stereo not given)	inactive	–
Cc1nn(C)c(Oc2ccccc2)c1C=NOCc1ccc(C(=O)OC(C)(C)C)cc1	inactive	–
CCOC(=O)COc1cc(-n2ncc(C(F)(F)F)c(C)c2=O)c(F)cc1Cl	inactive	–
c1ccc(Nc2ccccc2)cc1	inactive	–
COC(=O)c1ccc(CNS(C)(=O)=O)cc1S(=O)(=O)NC(=O)Nc1nc(OC)cc(OC)n1	inactive	–
CCC(O)=C1C(=O)CC(C(=O)O)CC1=O (stereo not given)	inactive	–
